# Laboratory results: article PMC7862700, “An all-to-all approach to the identification of sequence-specific readers for epigenetic DNA modifications on cytosine”
# Legend:
# Assay in all cases: DAPPL (digital affinity profiling via proximity ligation, sequencing); 10 mM Tris-HCl pH 7.5, 50 mM NaCl, 1 mM DTT, 4% glycerol, room temperature, 30 min; GST-TFs on glutathione beads, 16-mer random dsDNA library, 0.1% formaldehyde crosslink after washing; high values mean tight binding
# Details in all cases: protein: recombinant; tags: N-terminal GST; dsDNA, one strand shown
# FLI1 = target: T1, FLI1 (Homo sapiens, UniProt Q01543 1-452)
# T1 sequence: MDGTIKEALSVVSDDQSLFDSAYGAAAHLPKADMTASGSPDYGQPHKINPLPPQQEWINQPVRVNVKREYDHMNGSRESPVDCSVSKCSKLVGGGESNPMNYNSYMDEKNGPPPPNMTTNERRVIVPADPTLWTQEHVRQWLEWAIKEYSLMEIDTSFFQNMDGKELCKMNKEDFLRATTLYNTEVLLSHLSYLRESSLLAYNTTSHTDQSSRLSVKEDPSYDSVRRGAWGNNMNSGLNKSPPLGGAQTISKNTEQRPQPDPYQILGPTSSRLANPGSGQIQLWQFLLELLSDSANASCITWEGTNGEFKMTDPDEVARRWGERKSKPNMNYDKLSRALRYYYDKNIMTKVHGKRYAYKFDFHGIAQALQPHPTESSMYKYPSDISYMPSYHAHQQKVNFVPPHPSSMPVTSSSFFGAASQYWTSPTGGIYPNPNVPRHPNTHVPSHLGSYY
# How it was run: (§1)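 Each value of binding signal is a hexamer's read frequency for a factor divided by the same hexamer's frequency in the tag-only sample. Barcoded, bead-captured GST fusions of human transcription factors made in yeast were pooled with that sample and incubated with 200 nmole of a random double-stranded 16-mer DNA library in Tris/NaCl/DTT/glycerol buffer at room temperature for 30 min. Washing, 0.1% formaldehyde crosslinking, proximity ligation, PCR and Illumina NextSeq500 sequencing followed.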
# ELK1 = target: T2, ELK1 (Homo sapiens, UniProt P19419 1-428)
# T2 sequence: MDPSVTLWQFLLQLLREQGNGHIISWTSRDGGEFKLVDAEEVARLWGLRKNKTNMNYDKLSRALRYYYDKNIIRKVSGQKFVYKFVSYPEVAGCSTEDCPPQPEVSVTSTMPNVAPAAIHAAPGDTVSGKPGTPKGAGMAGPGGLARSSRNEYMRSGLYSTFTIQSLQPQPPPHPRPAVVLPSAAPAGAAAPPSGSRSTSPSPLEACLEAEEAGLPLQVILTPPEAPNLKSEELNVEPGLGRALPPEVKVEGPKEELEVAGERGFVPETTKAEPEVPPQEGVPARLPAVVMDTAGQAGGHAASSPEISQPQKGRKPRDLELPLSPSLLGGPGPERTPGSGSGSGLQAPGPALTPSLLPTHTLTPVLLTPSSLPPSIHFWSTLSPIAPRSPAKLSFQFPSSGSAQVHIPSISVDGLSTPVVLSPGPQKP
# How it was run: as §1
# GABPA = target: T3, GABPA (Homo sapiens, UniProt Q06546 1-454)
# T3 sequence: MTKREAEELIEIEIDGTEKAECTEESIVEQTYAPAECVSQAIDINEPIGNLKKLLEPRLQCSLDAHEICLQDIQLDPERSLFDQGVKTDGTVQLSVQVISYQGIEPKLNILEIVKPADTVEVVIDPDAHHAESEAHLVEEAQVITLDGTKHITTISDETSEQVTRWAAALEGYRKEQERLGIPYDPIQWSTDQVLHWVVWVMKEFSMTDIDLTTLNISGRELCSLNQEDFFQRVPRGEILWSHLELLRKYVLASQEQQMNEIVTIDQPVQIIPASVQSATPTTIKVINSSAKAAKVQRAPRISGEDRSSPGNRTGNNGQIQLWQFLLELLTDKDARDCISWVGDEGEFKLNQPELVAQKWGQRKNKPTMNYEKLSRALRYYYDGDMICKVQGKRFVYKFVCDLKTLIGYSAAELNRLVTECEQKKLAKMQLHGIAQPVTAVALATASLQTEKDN
# How it was run: as §1
# ERG = target: T4, ERG (Homo sapiens, UniProt P11308 1-479)
# T4 sequence: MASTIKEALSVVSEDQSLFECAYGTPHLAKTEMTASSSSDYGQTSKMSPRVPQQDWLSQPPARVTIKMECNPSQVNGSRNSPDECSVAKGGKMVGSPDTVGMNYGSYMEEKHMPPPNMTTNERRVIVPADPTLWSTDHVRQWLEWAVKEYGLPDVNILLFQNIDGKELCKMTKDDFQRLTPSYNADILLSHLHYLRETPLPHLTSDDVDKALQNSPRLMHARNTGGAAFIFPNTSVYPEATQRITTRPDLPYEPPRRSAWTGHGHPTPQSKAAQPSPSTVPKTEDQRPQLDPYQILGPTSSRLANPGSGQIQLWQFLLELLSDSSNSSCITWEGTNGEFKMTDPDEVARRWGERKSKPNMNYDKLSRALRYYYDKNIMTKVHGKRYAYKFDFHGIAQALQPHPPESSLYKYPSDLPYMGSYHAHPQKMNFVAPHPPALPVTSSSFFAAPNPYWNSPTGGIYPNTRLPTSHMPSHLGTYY
# How it was run: as §1
# ELF1 = ELF1 (Homo sapiens, UniProt P32519 1-619)
# Chain of ELF1 (P32519 whole entry): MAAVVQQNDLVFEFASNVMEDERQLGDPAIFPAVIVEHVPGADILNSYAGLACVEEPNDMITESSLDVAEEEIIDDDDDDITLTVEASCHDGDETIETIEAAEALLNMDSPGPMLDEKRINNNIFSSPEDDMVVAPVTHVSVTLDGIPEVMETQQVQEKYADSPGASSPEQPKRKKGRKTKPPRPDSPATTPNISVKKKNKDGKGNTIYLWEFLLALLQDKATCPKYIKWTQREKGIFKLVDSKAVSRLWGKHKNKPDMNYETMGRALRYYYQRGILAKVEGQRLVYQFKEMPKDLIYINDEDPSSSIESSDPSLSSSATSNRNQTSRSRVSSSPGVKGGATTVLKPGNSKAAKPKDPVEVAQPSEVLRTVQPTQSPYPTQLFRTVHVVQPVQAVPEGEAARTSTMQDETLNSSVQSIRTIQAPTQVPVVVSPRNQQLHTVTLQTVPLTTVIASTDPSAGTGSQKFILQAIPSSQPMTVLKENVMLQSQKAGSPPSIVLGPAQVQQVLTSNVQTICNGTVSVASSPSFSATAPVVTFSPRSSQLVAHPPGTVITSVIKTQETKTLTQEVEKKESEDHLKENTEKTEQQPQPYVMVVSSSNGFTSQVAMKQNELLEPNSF
# How it was run: as §1
# EHF = target: T5, EHF (Homo sapiens, UniProt Q9NZC4 1-300)
# T5 sequence: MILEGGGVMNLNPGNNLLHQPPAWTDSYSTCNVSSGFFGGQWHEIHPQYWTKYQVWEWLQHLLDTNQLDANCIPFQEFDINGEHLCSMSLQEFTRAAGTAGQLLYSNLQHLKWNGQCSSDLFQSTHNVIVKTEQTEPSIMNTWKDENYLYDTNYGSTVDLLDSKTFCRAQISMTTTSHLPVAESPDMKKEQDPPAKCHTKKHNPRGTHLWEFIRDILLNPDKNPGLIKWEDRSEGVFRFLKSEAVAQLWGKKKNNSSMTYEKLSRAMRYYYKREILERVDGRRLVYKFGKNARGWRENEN
# How it was run: as §1
# SPI1 = SPI1 (Homo sapiens, UniProt P17947 1-270)
# How it was run: as §1
# SPIB = SPIB (Homo sapiens, UniProt Q01892 1-262)
# Chain of SPIB (Q01892 whole entry): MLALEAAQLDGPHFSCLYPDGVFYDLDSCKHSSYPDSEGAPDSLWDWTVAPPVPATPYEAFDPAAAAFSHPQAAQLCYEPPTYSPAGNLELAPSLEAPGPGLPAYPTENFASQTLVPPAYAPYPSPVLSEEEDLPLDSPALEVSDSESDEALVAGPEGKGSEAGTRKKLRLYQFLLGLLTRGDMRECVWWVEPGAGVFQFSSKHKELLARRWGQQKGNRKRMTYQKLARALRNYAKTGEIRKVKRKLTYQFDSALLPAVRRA
# How it was run: as §1
Sequence,binding signal (FLI1),binding signal (ELK1),binding signal (GABPA),binding signal (ERG),binding signal (ELF1),binding signal (EHF),binding signal (SPI1),binding signal (SPIB)
TGTTGA,"1.15 fold enrichment (6-mer frequency, TF over GST control)","1.08 fold enrichment (6-mer frequency, TF over GST control)","1.16 fold enrichment (6-mer frequency, TF over GST control)","1.08 fold enrichment (6-mer frequency, TF over GST control)","1.16 fold enrichment (6-mer frequency, TF over GST control)","1.07 fold enrichment (6-mer frequency, TF over GST control)","1.11 fold enrichment (6-mer frequency, TF over GST control)","1.09 fold enrichment (6-mer frequency, TF over GST control)"
GCTCTG,"1.18 fold enrichment (6-mer frequency, TF over GST control)","1.26 fold enrichment (6-mer frequency, TF over GST control)","1.03 fold enrichment (6-mer frequency, TF over GST control)","1.01 fold enrichment (6-mer frequency, TF over GST control)","1.08 fold enrichment (6-mer frequency, TF over GST control)","1.15 fold enrichment (6-mer frequency, TF over GST control)","1.11 fold enrichment (6-mer frequency, TF over GST control)","1.1 fold enrichment (6-mer frequency, TF over GST control)"
TATTCG,"1.11 fold enrichment (6-mer frequency, TF over GST control)","1.11 fold enrichment (6-mer frequency, TF over GST control)","1.2 fold enrichment (6-mer frequency, TF over GST control)","1.14 fold enrichment (6-mer frequency, TF over GST control)","1.14 fold enrichment (6-mer frequency, TF over GST control)","1.11 fold enrichment (6-mer frequency, TF over GST control)","1.18 fold enrichment (6-mer frequency, TF over GST control)","1.16 fold enrichment (6-mer frequency, TF over GST control)"
TCTATG,"1.12 fold enrichment (6-mer frequency, TF over GST control)","1.2 fold enrichment (6-mer frequency, TF over GST control)","1.21 fold enrichment (6-mer frequency, TF over GST control)","1.03 fold enrichment (6-mer frequency, TF over GST control)","1.12 fold enrichment (6-mer frequency, TF over GST control)","1.13 fold enrichment (6-mer frequency, TF over GST control)","1.09 fold enrichment (6-mer frequency, TF over GST control)","1.12 fold enrichment (6-mer frequency, TF over GST control)"
TCAATT,"1.09 fold enrichment (6-mer frequency, TF over GST control)","1.06 fold enrichment (6-mer frequency, TF over GST control)","1.19 fold enrichment (6-mer frequency, TF over GST control)","1.16 fold enrichment (6-mer frequency, TF over GST control)","1.16 fold enrichment (6-mer frequency, TF over GST control)","1.12 fold enrichment (6-mer frequency, TF over GST control)","1.18 fold enrichment (6-mer frequency, TF over GST control)","1.29 fold enrichment (6-mer frequency, TF over GST control)"
ACCTCG,"1 fold enrichment (6-mer frequency, TF over GST control)","1.18 fold enrichment (6-mer frequency, TF over GST control)","1.24 fold enrichment (6-mer frequency, TF over GST control)","1.15 fold enrichment (6-mer frequency, TF over GST control)","1.11 fold enrichment (6-mer frequency, TF over GST control)","1.16 fold enrichment (6-mer frequency, TF over GST control)","1.14 fold enrichment (6-mer frequency, TF over GST control)","1.19 fold enrichment (6-mer frequency, TF over GST control)"
CTTGAA,"1.16 fold enrichment (6-mer frequency, TF over GST control)","1.24 fold enrichment (6-mer frequency, TF over GST control)","1.09 fold enrichment (6-mer frequency, TF over GST control)","1.12 fold enrichment (6-mer frequency, TF over GST control)","1.2 fold enrichment (6-mer frequency, TF over GST control)","1.18 fold enrichment (6-mer frequency, TF over GST control)","1.13 fold enrichment (6-mer frequency, TF over GST control)","1.17 fold enrichment (6-mer frequency, TF over GST control)"
CGATCG,"1.18 fold enrichment (6-mer frequency, TF over GST control)","1.12 fold enrichment (6-mer frequency, TF over GST control)","1.14 fold enrichment (6-mer frequency, TF over GST control)","1.1 fold enrichment (6-mer frequency, TF over GST control)","1.13 fold enrichment (6-mer frequency, TF over GST control)","1.07 fold enrichment (6-mer frequency, TF over GST control)","1.02 fold enrichment (6-mer frequency, TF over GST control)","1.03 fold enrichment (6-mer frequency, TF over GST control)"
